Bioassay records: PubChem BioAssay, National Center for Advancing Translational Sciences (NCATS)
TDP1 inh: qHTS Assay for Inhibitors of Tyrosyl-DNA Phosphodiesterase (TDP1); Tyrosyl-DNA phosphodiesterase 1 (Homo sapiens), Q9NUW8; recombinant TDP1, AlphaScreen DNA substrate cleavage; Potency, µM (top dose mostly 130 µM), actives largely listed as inhibitors; actives 0.28% (n = 350,000); note: nearly all actives have a fitted effect of over 40% in size
Target sequence (Q9NUW8 whole entry, looked up): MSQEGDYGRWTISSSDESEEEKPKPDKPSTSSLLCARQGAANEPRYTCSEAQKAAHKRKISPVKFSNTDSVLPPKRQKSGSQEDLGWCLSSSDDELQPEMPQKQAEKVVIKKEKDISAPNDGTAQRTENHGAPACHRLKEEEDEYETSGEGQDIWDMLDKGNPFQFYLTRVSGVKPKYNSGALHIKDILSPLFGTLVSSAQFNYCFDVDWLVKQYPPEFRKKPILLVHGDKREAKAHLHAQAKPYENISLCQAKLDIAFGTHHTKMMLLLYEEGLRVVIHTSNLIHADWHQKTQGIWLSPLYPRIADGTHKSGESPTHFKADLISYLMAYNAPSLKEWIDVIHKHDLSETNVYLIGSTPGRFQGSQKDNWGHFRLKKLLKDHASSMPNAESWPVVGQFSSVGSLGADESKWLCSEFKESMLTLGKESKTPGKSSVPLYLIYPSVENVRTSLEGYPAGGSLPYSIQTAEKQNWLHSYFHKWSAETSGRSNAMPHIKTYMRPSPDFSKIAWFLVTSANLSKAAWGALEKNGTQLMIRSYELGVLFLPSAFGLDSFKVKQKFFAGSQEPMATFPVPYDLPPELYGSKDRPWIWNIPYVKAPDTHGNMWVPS
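Tdp1 1 nM final; 15 min RT w/ cpd; substrate 15 nM, 5 min; beads 10 ug/ml, 10 min; AlphaScreen read. Neg ctrl: no enzyme.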
DT40 TDP1 no CPT: qHTS for Inhibitors of human tyrosyl-DNA phosphodiesterase 1 (TDP1): qHTS in cells in absence of CPT; DT40 Tdp1-/- hTDP1 cells, no CPT, ATP luminescence, 48 h; Potency, µM (titrated, usually from 46.2 µM), actives largely listed as inhibitors; actives 15% (n = 420,000); AID 686978, 2013; note: nearly all actives have a fitted effect of over 55% in size
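DT40 Tdp1-/-;hTDP1 cells, no CPT (DMSO vehicle only), 400 cells/well; compounds pin-transferred; ≥48 hr, 37 °C; CellTiter-Glo 30 min RT dark, luminescence read.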
PLK1 PBD inh: qHTS for Inhibitors of PLK1-PDB (polo-like kinase 1 - polo-box domain): Primary Screen; Serine/threonine-protein kinase PLK1 (Homo sapiens), P53350; Plk1 PBD binding of FITC phosphopeptide, fluorescence polarization; Potency, µM, hits mostly inhibitors; actives 2.8% (n = 360,000); AID 720504, 2013; note: series mostly up to about 57 µM; nearly all actives have a fitted effect of over 65% in size
DT40 TDP1 CPT: qHTS for Inhibitors of human tyrosyl-DNA phosphodiesterase 1 (TDP1): qHTS in cells in presence of CPT. Potency, µM (series often up to 46.2 µM), most hits filed as inhibitors. actives 12% (n = 420,000). chicken DT40 Tdp1-/-;hTDP1 cells + 20 nM CPT, ATP luminescence, 48 h; note: nearly all actives have a fitted effect of over 55% in size
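Chicken DT40 Tdp1-/- cells stably complemented with human TDP1 were seeded at 400 cells/well in medium containing 20 nM camptothecin, exposed to pin-transferred compounds, and grown at 37 °C for at least 48 hr. Viability was read as ATP luminescence.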
VDR inhibitor: Inhibitors of the vitamin D receptor (VDR): qHTS; Potency, µM, actives largely listed as inhibitors; VDR-SRC2-3 peptide fluorescence polarization, 2 h; actives 0.93% (n = 400,000); Vitamin D3 receptor (Homo sapiens), P11473
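FP read-out; VDR + SRC2-3 coactivator peptide; 23 nl compound by pintool; 2 h RT incubation; reagents held at 4 deg C, protected from light.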
GCN5L2 inh: qHTS Assay for Inhibitors of GCN5L2 | actives 0.21% (n = 390,000) | Histone acetyltransferase KAT2A (Homo sapiens), Q92830 | GCN5L2 HAT assay, ThioGlo1 CoA-SH fluorescence | Potency, µM (highest dose often 58.9 µM), most hits filed as inhibitors
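Fluorescence readout, Ex340nm/Em540nm: ThioGlo1 (50uM final) reacts with free CoA thiol released as 20nM GCN5L2 acetylates H3(1-25) peptide (75uM) using acetyl-CoA (70uM). Compound and enzyme sat 15 min beforehand; 20 min room-temperature reaction.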
A number is an active result; - = inactive; ? = inconclusive; . = no result given; ! = a repeat was not active; [ ] = another dose, or the depositor's remark. Rows were chosen to be rich in hits. Some 18% of all compounds tested hit in one or more screens of this group. Calls come from the whole dose curve; as a rule, active = well fitted curve in the direction sought with a large enough effect; inconclusive = small, poorly fitted or top-dose-only effect, or another doubt; inactive = no such curve, though single readings can be large; an effect the other way counts as inactive or inconclusive.

SMILES	TDP1 inh	DT40 TDP1 no CPT	PLK1 PBD inh	DT40 TDP1 CPT	VDR inhibitor	GCN5L2 inh
CC1(C)CC(=O)C2=C(C1)O[C@@]1(CCCCN3C(=O)c4ccccc4C3=O)Cc3ccccc3C2O1	.	.	.	.	.	-[12.7 µM]
Cc1nn(C)cc1CN1CCOc2ccc(C(C)(O)COc3ccccc3)cc2C1 (centres undefined)	.	-	.	-[9.04 µM]	.	.
Cc1ccc(OCC(=O)NCC2(N3CCN(C)CC3)CCCCC2)cc1	-	?	.	?	-	-
Cc1ccc(C(=O)Nc2ccccc2N2CCCCC2)cc1	.	?	-	-	-	-
CCN(CC)c1nc2ccccc2c(N)c1-c1ccccc1	-	21µM	-	13µM	-	-
Cc1ccc(OCC(=O)Nc2ccc(Cl)c(-c3nc4ncccc4o3)c2)c(C)c1	-	15µM	.	?	-	-
COc1cc(/C=N/NC(=O)CCn2c3ccccc3c3ccccc32)ccc1O	-	23.1µM	-	?	-	-
CC(=O)NC(Cc1c[nH]c2ccccc12)C(=O)OCC(=O)N1CCN(S(=O)(=O)c2ccc(Cl)cc2)CC1 (centres undefined)	.	-	-	-	-	.
Cc1ccc(-c2nn(-c3cccc([N+](=O)[O-])c3)c3c2cnc2ccc(F)cc23)cc1	-	-	.	-	-	-
Cc1ccc(S(=O)(=O)NCc2cccc([N+](=O)[O-])c2)cc1	.	?	-	-	.	.
O=S(=O)(Nc1ccc(-c2ccc(N3CCCCCC3)nn2)cc1)c1ccc(C(F)(F)F)cc1	-	?	.	12µM	-	-
C=CCN(c1ccccc1)S(=O)(=O)c1cccc(C(=O)NCC2CCCO2)c1 (centres undefined)	-	-	-	-	-	-
Cc1cccc(C(=O)Oc2cccc3c(O)cccc23)c1	-	-	-	-	-	-
C=C(C)CNC(=S)N/N=C/C1=CCC2CC1C2(C)C (centres undefined)	-	7.3µM	-	7.3µM	-	-
CCN(CC)c1ncnc2c1ncn2[C@H]1CN(Cc2ccc(-c3ccccc3)cc2)C[C@@H](CO)O1	.	16.4µM	-	?	.	.
Cc1cccc(N2CCN(C3=NC(=O)C(Cc4ccccc4)S3)CC2)c1 (centres undefined)	-	14.6µM	-	?	-	-
Cn1c(=O)n(C)c2cc(/C=N/NC(=S)NCc3ccccc3)ccc21	-	26µM	-	?	-	-
CC1CCN(c2c(NCC3CCC(C(=O)NCCC4=CCCCC4)CC3)c(=O)c2=O)CC1 (centres undefined)	-	?	-	18µM	-	-
CC1(C(=O)NC2CCc3ccccc32)CCN1CCc1ccccc1 (centres undefined)	.	18.4µM	-	16.4µM	.	.
COc1ccc(CCN2C(=S)N(c3ccc(Cl)cc3)C(=O)C2CC(N)=O)cc1OC (centres undefined)	-	16.4µM	-	14.6µM	-	-
C[C@]12CCC(=O)C=C1CC[C@@H]1C2[C@@H](O)C[C@@]2(C)[C@H]1CC[C@]2(O)C(=O)CO (some centres undefined)	-	?	.	-	-	-[0.501 µM]
CCOc1ccc2oc(C(=O)N(Cc3nnc(-c4ccccc4Cl)o3)C3CC3)c(C)c2c1	.	23µM	-	?	-	-
COc1ccc([N+](=O)[O-])cc1N(CC(=O)N1CCN(Cc2ccccc2)CC1)S(C)(=O)=O	.	?	11.9µM	?	50.1µM	-
CC(C)(C)C(=O)Nc1ccc2nc(SCC(=O)N3CCOCC3)sc2c1	-	?	.	-	-	-
N#Cc1nc(Nc2cc(F)cc(F)c2)nc(NC2CCCC2)n1	-	.	.	.	.	.
SMILES	TDP1 inh	DT40 TDP1 no CPT	PLK1 PBD inh	DT40 TDP1 CPT	VDR inhibitor	GCN5L2 inh
CCOc1ccc(CCNC(=O)c2cc3sccc3n2CC)cc1OCC	-	5.8µM	-	5.17µM	-	-
COc1ccc(OC)c(-c2nc3c(C#N)c[nH]n3c2NC2CCCCC2)c1	-	?	.	?	-	-
CCC(=O)OCC(=O)Nc1ccc(OC)cc1[N+](=O)[O-]	-	-	-	-	-	-
CC(=O)N1CCCC(c2cc(C(=O)Nc3ccccc3)no2)C1 (centres undefined)	.	?	-	-	.	.
O=C(CCC(=O)N1CCOc2ccccc21)NCCc1ccccc1	.	-	-	-	-	?
COc1ccc(Cc2nc3ccc(C(=O)N4CCC(C(N)=O)CC4)cc3o2)cc1	.	-	-	-	.	.
COc1cc(/C=C2\C(=O)NN(c3ccccc3)C2=O)ccc1OCC(N)=O	-	.	.	.	.	-
COc1ccccc1CNS(=O)(=O)c1cc(Br)cc2c1N(C(=O)C1CC1)CC2	-	?	.	?	-	-
COc1ccc(CNC(=O)C2=CC(c3cccc(OC)c3)=NS(=O)(=O)N2C)cc1	-	-	.	-	-	-
CCOC(=O)c1c(NC(=O)Cn2nc(C(F)(F)F)cc2C)sc(C)c1C	-	-	27µM	?	-	-
COC(=O)c1cc(NC(=O)Nc2cccc(Cl)c2)ccc1Cl	-	18.4µM	-	16.4µM	-	-
Cc1cc(C)c2nc(N3CCCC(C(=O)NCCCN4CCOCC4)C3)sc2c1 (centres undefined)	-	?	-	?	-	-
COC(=O)[C@H]1[C@H]2C[C@@H]3c4[nH]c5ccccc5c4CCN3C[C@H]2C[C@@H](OC(=O)c2cc(OC)c(OC)c(OC)c2)[C@@H]1OC	.	15µM	.	1.1µM	35µM	?
CCC(=O)N1CCCC1(C)C(=O)Nc1ccc(C)c(C)c1 (centres undefined)	.	-	-	-	.	.
NC(=O)[C@@H]1CCCN1C(=O)c1ccc2nc(Cc3cccc(Cl)c3)oc2c1	-	-	-	-	-	-
Cc1ccc(C)c(Nc2nc(-c3ccccc3)c3cc(Br)ccc3n2)c1	-[12.3 µM]	?	.	?	-	-
COc1ccc(S(=O)(=O)N2CCC[C@H]2C(=O)N2CCC[C@H]2C(=O)NCc2ccc(F)cc2F)cc1C	.	18.4µM	-	?	.	.
C=CCN(c1ccccc1)S(=O)(=O)c1cccc(C(=O)NCC(c2ccc(OC)cc2)N2CCCCC2)c1 (centres undefined)	-	5.8µM	-	5.8µM	-	-
Cc1ccc(S(=O)(=O)N2CCOCC2)cc1NC(=O)CNCc1ccc(Cl)cc1Cl	-	16.4µM	-	?	-	-
CC1CC(C)CN(CCCNC(=O)C2CCN(c3nnc(-n4cccc4)s3)CC2)C1 (centres undefined)	-	-	-	-	-	-
S=C1NCc2cncnc2N1	.	-	-	-	.	.
